The panel holds about 83,000 compounds, 20% with a hit somewhere; the sample as a whole holds those more often.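 In brief: 96-well plates, 48 h treatment, single concentration, percent growth endpoint.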 A number with no mark means an inactive call. The source made the active and inactive calls. The calls were made as follows: active = growth percent below 10; inactive = the rest.

In this assay the test system is HL-60(TB) leukemia. The assay can be described thus: NCI-60 one-dose screen, 48 h (100 = growth as untreated, 0 = no growth, -100 = all killed). Conditions: 10 µM unless noted.
With `O=C(COc1ccc(-c2nc3ccccc3[nH]2)cc1)N=Nc1c(O)[nH]c2ccccc12`, the growth is 103%.

Consider `CN(C)c1nc(-c2ccco2)n2nc(-c3ccco3)cc2n1`, for which the growth is 97.3%. As for `c1ccc(-c2oc(-c3ccccc3)c(CN3CCCCC3)c2CN2CCCCC2)cc1`, the figure is 27%. Turning to `O=C(N/N=C/c1ccccc1O)C(=O)Nc1ccc(F)cc1`, the growth is 29.6%.

In the case of `CCN1C(=O)CC(SC2CC(=O)N(CC)C2=O)C1=O` (stereo not given), the growth is 79.9%.

As to `Cc1cnc(C(=O)Nc2nc3ccc(S(=O)(=O)Nc4ccc(C(C)(C)C)cc4)cc3[nH]2)cn1`, the growth is -18.2% (active). Take `C=C1CCC2C3(C)COC(c4c(OC)cccc4OC)OC3CCC2(C)C1C/C=C1/C(=O)OCC1O` (stereo not given): the growth is 29.4%. The value for `CCOC(=O)n1cc(-c2nonc2-c2cn(C)c3ncccc23)c2ccccc21` was 84.7%; that for `CC(C)C[C@H](C(=O)N[C@H](C(N)=O)C(C)C)N1CC=CCN(OCc2ccccc2)S1(=O)=O` was 119% [2.5 µM]. Take `COCCNC1=C(Cl)C(=O)c2ccccc2C1=O`: the growth is 110%. As for `CCN(CC)CCOc1ccc2ccc(=O)oc2c1`, the growth was 3.42% (active). For `N#Cc1nc(-c2cccc(Br)c2)cc(-c2ccc(Nc3nc(N4CCCCC4)nc(N4CCCCC4)n3)cc2)c1N`, the growth is -16.4% (active). As to `O=C(COc1ccc(/C=C2\Oc3ccc4ccccc4c3C2=O)cc1)c1ccc([N+](=O)[O-])cc1`, the growth was 75.9%. As for `COc1cc(-c2nn(-c3cccc(NC(=O)c4ccc(Cl)c(C(F)(F)F)c4)c3)cc2-c2ccncc2)ccc1Cl`, the figure is 3.23% (active). With `CCCCN(CCC#N)C(N)=O`, the growth was 99.6%.

`Cc1ccc2c(=O)cc(C(=O)Nc3sc4c(c3C(=O)NCc3cccnc3)CCCC4)oc2c1C`: the growth was 88.3%. The value for `O=C(O)c1cn(C2CC2)c2cc(N3CCN(C(=O)N4CCOCC4)CC3)c(F)cc2c1=O` was 90.3%. With `Cc1nn2c(/C=C3/C(=O)Nc4cc(Cl)ccc43)c(-c3ccccc3)nc2s1`, the growth is 32.2%.

As to `CN(C)c1ccc2c(N(C)C)cc(N(C)C)nc2c1`, the growth was 92.1%. As for `O=C1/C(=C/c2ccccc2)SC(=Nc2ccccc2)N1Nc1ccccc1`, the figure is -7.82% (active); as for `CCCCCCN(CCCCCC)CCCNc1nccc2ccccc12`, -1.22% (active).

On to `Cc1ccc(Oc2nc3ccccc3cc2-c2nnc(Cn3c(COc4ccccc4)nc4ccccc43)o2)cc1`, for which the growth was -18.2% (active). As to `O=C(/C=C\c1ccc(O)cc1)c1ccccc1`, the growth was 71.9%. The value for `CC/C(=C(\c1ccc(O)cc1)c1ccc(OCCN(C)CCN(C)C(=O)CCCCC(=O)c2c(C)[nH]c(/C=C3\N=C(c4ccc[nH]4)C=C3OC)c2C)cc1)c1ccccc1` was 103%.

For `COc1ccc(/C=C/C(C)=N/OCC(=O)O)cc1`, the growth is 89.1%. As to `CCCCC[C@@H]1Cc2cc(O)c(C(=O)O)c3c2[C@H](C[C@@]2(CCCO2)O3)O1`, the growth is 86.5%. Turning to `CCOC(=O)c1cc(C(=O)c2cc(OC)cc(OC)c2)n2ncc3ccccc3c12`, the growth is -8.3% (active). Consider `CC(=O)OC[C@]12CC[C@@H](C(=O)CBr)[C@@H]1[C@H]1CC[C@@H]3[C@@]4(C)CCCNC(C)(C)[C@@H]4CC[C@@]3(C)[C@]1(C)CC2`, for which the growth was -18% [100 µM] (active). For `COc1cc2ncnc(Nc3ccc(S(=O)(=O)Nc4cc(C)on4)cc3)c2cc1OCCCN1CCN(c2ccc([N+](=O)[O-])cc2)CC1`, the growth was 118%. For `O=C1c2c(c3c4cc(Br)ccc4[nH]c3c3ccc4ccccc4c23)C(=O)N1O`, the growth is 116%. Consider `CC(C)(C)OC(=O)NC(CSCc1ccccc1)C(=O)ON1C(=O)CCC1=O` (stereo not given), for which the growth was 70.9%.

For `Cc1ccc(Cl)cc1N1CCN(C(=O)[C@@H]2C[C@@H]2c2ccc(F)cc2)CC1`, the growth was 69.9%. Turning to `COc1ccc(OC)c(NC(=O)c2cc3oc4ccccc4c3cc2O)c1`, the growth is 121%.

In the case of `O=C(O)Cc1cc(=O)[nH]n(-c2ccccc2)c1=O`, the growth was 95.3%. Take `CN1CCN(CCOc2ccc(-c3cnc4c(-c5ccc(C(F)(F)F)cc5)cnn4c3)cc2)CC1`: the growth was -32.5% (active). Take `N#Cc1nc(-c2ccc(F)cc2)oc1S(=O)(=O)N1CCCCC1`: the growth was 32.4%. On to `CCC(c1cccc(O)c1)C(CC)c1cccc(O)c1` (stereo not given), for which the growth is 20.7%.

As for `Cc1ncc([N+](=O)[O-])n1CCOc1ccc(C(=O)/C=C/c2ccc(C(F)(F)F)cc2)cc1`, the growth was 54.3%.

With `COc1ccc(-c2nc3c(c(-c4ccc(Cl)cc4)nn3-c3ccccc3)c(-c3ccccc3)c2C#N)cc1`, the growth is 114%. The value for `O=C1/C(=C/c2ccc([N+](=O)[O-])o2)Oc2ccc(Br)cc21` was 43.2%.

Source of the values: PubChem BioAssay (NCI).
